Several values for one entry are separate records, joined by “and”; a condition that tells them apart may be missing. Identical values can stand only once. Counter-ions that a name gives are not always drawn. ± gives the standard deviation of the averaged measurements.
The compounds below were run on mESC LDLR-Dup GFP reporter (SpCas9 MH-deletion repair) (assay: fraction of GFP+ cells relative to DMSO control (fold change); higher = more MH-deletion repair to in-frame LDLR (or more editing)). Conditions: 2 µM; 7 days post-transfection.

Structure (SMILES) | fraction of GFP+ cells
O=C(c1ccc(Cl)cc1Cl)n1nnc2ccccc21 | 0.756 ± 0.056
O=C(O)CCCc1ccccc1 [Sodium Phenylbutyrate] | 0.708 ± 0.082
Nc1ncnc2c1ncn2[C@@H]1O[C@H](CO)[C@@H](O)[C@H]1O [Adenosine] | 1.04 ± 0.13
O=C(CCCCCCC(=O)Nc1ccc([C@H]2O[C@@H](CSc3nc(-c4ccccc4)c(-c4ccccc4)o3)C[C@@H](c3ccc(CO)cc3)O2)cc1)NO [Tubacin] | 0.972 ± 0.16
O=c1[nH]c(=O)n(C2CC(O)C(CO)O2)cc1Br (centres undefined) [Bromodeoxyuridine (BrdU)] | 1.79 ± 0.2
CCc1ccc(CCOc2ccc(CC3SC(=O)NC3=O)cc2)nc1 (centres undefined) [Pioglitazone HCl] | 1.11 ± 0.13
C=C1CC[C@H](O)C/C1=C/C=C1\CCC[C@]2(C)[C@@H]([C@H](C)/C=C/[C@H](C)C(C)C)CC[C@@H]12 [Vitamin D2] | 1.43 ± 0.26
N=C1CCCN1Cc1[nH]c(=O)[nH]c(=O)c1Cl [Tipiracil hydrochloride] | 0.837 ± 0.26
O=C1NCCc2[nH]c(-c3ccncc3)cc21 | 1.61 ± 0.078
CN1CCN(c2c(F)cc3c(=O)c(C(=O)O)cn4c3c2OCN4C)CC1 [Marbofloxacin] | 1.19 ± 0.59
O=C(COc1cccc2c(=O)[nH]ccc12)c1ccccc1 | 0.936 ± 0.095
CC(=O)c1c(C)c2cnc(Nc3ccc(N4CCNCC4)cn3)nc2n(C2CCCC2)c1=O | 1.36 and 0.964
CCOC(=O)Nc1ccc(NCc2ccc(F)cc2)nc1N [Flupirtine maleate] | 0.989 ± 0.52
O=c1cc(-c2cccc3c2Sc2ccccc2S3)oc(N2CCOCC2)c1 | 0.661 ± 0.19
CC(C)c1cnn2c(NCc3ccccc3)cc(NCCCCCCN)nc12 | 1.07 ± 0.18
O=C(NCc1cccc(O)c1)Nc1nc(-c2ccncc2)cs1 | 1.11 ± 0.49
CN1CCN(c2ccc(Nc3ncc4cc(C#N)c(=O)n(C5CCCC5)c4n3)cc2)CC1 | 0.705 ± 0.077
CC1COc2c(N3CCN(C)CC3)c(F)cc3c(=O)c(C(=O)O)cn1c23 (centres undefined) [Ofloxacin] | 1.08 ± 0.19
CN(C)CCNC(=O)c1cccn2c(=O)c3cc4ccccc4cc3nc12 | 1.06 ± 0.28
CNCc1ccc(-c2cc(-c3nc(-c4ccc(S(=O)(=O)C(C)C)cc4)cnc3N)on2)cc1 | 0.301 ± 0.12

Structure (SMILES) | fraction of GFP+ cells
O=c1ccc2cc3ccoc3cc2o1 [Psoralen] | 1.11 ± 0.41
COc1nc(OCc2cccc(-c3ccccc3)c2C)ccc1CNCCNC(C)=O [bms202 (PD-1/PD-L1 inhibitor 2] | 1.04 ± 0.3
O=C(Nc1ccccc1)c1cc([N+](=O)[O-])ccc1Cl | 1.96 ± 0.34
Cc1ncc([N+](=O)[O-])n1CCO [Metronidazole] | 0.96 ± 0.35
Cn1cc(-c2ccc3c(c2)CCN3C(=O)Cc2cccc(C(F)(F)F)c2)c2c(N)ncnc21 | 0.644 ± 0.25
Cc1nc(N(C)C(=O)Cc2ccc(-c3ccccn3)cc2)sc1S(N)(=O)=O [Pritelivir (BAY 57-1293)] | 1.01 ± 0.22
Cc1nc2c(O)cccc2c(=O)[nH]1 | 0.926 ± 0.11
O=C(NCC1(c2nc(-c3ccccc3)cs2)CCOCC1)c1cccc(-c2noc(C(F)(F)F)n2)c1 | 0.752 ± 0.12
CO[C@H]1/C=C/O[C@@]2(C)Oc3c(C)c(O)c4c(O)c(c(/C=N/N5CCN(C)CC5)c(O)c4c3C2=O)NC(=O)/C(C)=C\C=C\[C@H](C)[C@H](O)[C@@H](C)[C@@H](O)[C@@H](C)[C@H](OC(C)=O)[C@@H]1C [Rifampin] | 2.38 ± 0.52
Cc1ccc(S(=O)(=O)c2ccc([N+](=O)[O-])o2)cc1 | 1.39 ± 0.46
COc1ccc(-c2nc(-c3cc(C(F)(F)F)cc(C(F)(F)F)c3)n(Cc3ccc(C(N)=O)cc3)c2-c2ccc(OC)cc2)cc1 [Apoptozole] | 1.14 ± 0.37
CN(Cc1cnc2nc(N)nc(N)c2n1)c1ccc(C(=O)N[C@@H](CCC(=O)O)C(=O)O)cc1 [Methotrexate] | 1.53 ± 0.28
COc1ccc(S(=O)(=O)NCc2ccc(C(=O)NCCc3ccc(Cl)cn3)cc2)cc1 | 0.936 ± 0.16
C#Cc1cccc(Nc2ncnc3cc(OC)c(OCCCCCCC(=O)NO)cc23)c1 | 0.66 ± 0.054
CC(C)OC(=O)C(C)(C)Oc1ccc(C(=O)c2ccc(Cl)cc2)cc1 [Fenofibrate] | 1.96 ± 0.19
Cc1c(C)c2c(c(C)c1O)CCC(C)(COc1ccc(CC3SC(=O)NC3=O)cc1)O2 (centres undefined) [Troglitazone (CS-045)] | 1.34 ± 0.24
C[C@H]1CNCCCN1S(=O)(=O)c1cccc2cncc(F)c12 [Ripasudil (K-115) hydrochloride dihydrate] | 1.31 ± 0.45
C[C@H]1COc2c(N3CCN(C)CC3)c(F)cc3c(=O)c(C(=O)O)cn1c23 [Levofloxacin hydrate] | 0.935 ± 0.12
CC(C(=O)Nc1cccc(/N=C/c2c(O)ccc3ccccc23)c1)c1ccccc1 (centres undefined) [Salermide] | 0.987 ± 0.56

— the supplement of paper PMC8387472
